PubChem BioAssay AID1851 (National Center for Advancing Translational Sciences (NCATS), 2009)
Among all 16,000 compounds or so, about 5,700 (36%) were called active. Another 24% or so got no clear call; they are omitted. Some of the results follow. A number with no mark means an inactive call. The call rests on the fitted dose curve; in most records, active means well fitted curve in the direction sought with a large enough effect; inconclusive means small, poorly fitted or top-dose-only effect, or effect the other way; inactive means no such curve, though single readings can be large or run the other way.

Target: Cytochrome P450 1A2 (Homo sapiens) (UniProt P05177)
Sequence (P05177 whole entry, looked up): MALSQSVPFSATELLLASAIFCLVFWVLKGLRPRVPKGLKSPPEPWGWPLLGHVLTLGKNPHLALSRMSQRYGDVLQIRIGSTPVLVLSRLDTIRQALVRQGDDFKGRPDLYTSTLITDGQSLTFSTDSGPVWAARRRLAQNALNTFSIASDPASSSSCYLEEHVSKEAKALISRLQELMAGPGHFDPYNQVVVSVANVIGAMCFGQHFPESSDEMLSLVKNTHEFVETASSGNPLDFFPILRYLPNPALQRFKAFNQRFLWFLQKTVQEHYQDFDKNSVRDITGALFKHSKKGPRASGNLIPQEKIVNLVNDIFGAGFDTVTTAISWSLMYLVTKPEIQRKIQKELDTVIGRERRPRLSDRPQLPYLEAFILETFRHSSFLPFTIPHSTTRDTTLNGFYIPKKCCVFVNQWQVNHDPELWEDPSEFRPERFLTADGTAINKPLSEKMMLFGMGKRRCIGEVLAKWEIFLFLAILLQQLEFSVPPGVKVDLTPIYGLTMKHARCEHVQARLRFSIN
Experiment: Cytochrome panel assay with activity outcomes
Details: recombinant CYP, pro-luciferin dealkylation, luminescence, p450-cyp1a2; series mostly up to 57.1 µM
On the % scale 0 is the no-effect control and ±100 the full control effect.

| SMILES | activity, negative = inhibition | AC50 |
| --- | --- | --- |
| CCN1CCN(c2nc(C)c3c(n2)CCCC3=O)CC1 |  | 2240 nM (active) |
| C/C(=N\NC(=O)CC1N=C(Cc2ccccc2)NNC1=O)c1ccc(Cl)cc1Cl (stereo unspecified) |  | inactive |
| COc1cccc([C@@H]2Oc3ccc(OC)cc3/C(=N/O[C@@H](C)CN3CCCc4nc(C)c(C)cc43)[C@@H]2O)c1 | 2.03% [at 11.4 µM] |  |
| CCC(=O)Nc1ccc2c(c1)C(=O)c1ccccc1C2=O |  | 316 nM (active) |
| CCC(=O)Nc1ccccc1C(=O)OCC(=O)c1cccc2ccccc12 |  | 2510 nM (active) |
| COc1cccc(Nc2nc(-c3ccc(O)cc3)cs2)c1 |  | 1000 nM (active) |
| NCCSSCCN |  | inactive |
| CCCCNc1nc(-c2ccccc2)c(C(=O)OCC)cc1C#N |  | 4470 nM (active) |
| CC(C)(C)c1cc(C(=O)O)c(CN2CCCCC2)o1 |  | inactive |
| CN1c2ccccc2Oc2c(c(=O)n(C)c(=O)n2C)C1c1cccc([N+](=O)[O-])c1 (stereo unspecified) |  | inactive |
| Cc1cc(N2CCN(c3nc4ccccc4s3)CC2)n2ncnc2n1 |  | 15800 nM (active) |
| COc1ccccc1-c1ccc2ncnc(NCc3cnc(C)cn3)c2c1 |  | 6310 nM (active) |
| CC(C)=CC(=O)OCC(=O)Nc1ncc(Cl)c(C)c1Cl |  | 25100 nM (active) |
| CN(C)c1ncnc2ccc(-c3cccnc3)cc12 |  | 200 nM (active) |
| CO[C@H]1COC(=O)CCC[C@@H](C)[C@H](OC)COC(=O)[C@@H](C)NC(=O)C/C=C\[C@@H]1C | 3.63% [at 11.4 µM] |  |
| COc1ccc(C(=O)CCN(C)C)c2ccccc12 |  | 1580 nM (active) |
| Cc1cccc(CNc2nc(-c3ccoc3)nc3ccccc23)c1 |  | 1260 nM (active) |
| Cc1cccc(CNc2ccnc(-c3ccoc3)n2)c1 |  | 2000 nM (active) |
| CNc1oc(-c2cccs2)nc1C#N |  | 2240 nM (active) |
| CN(C)C[C@H]1CCC2=C(C1=O)C(c1ccc(Cl)c(Cl)c1)C1=C(CC[C@H](CN(C)C)C1=O)O2 | -2.04% [at 2.29 µM] |  |
| COCc1nc2c([nH]1)c(=O)n(C)c(=O)n2CC(C)C |  | 12600 nM (active) |
| COC(=O)c1cccc(C(=O)Nc2ccc(C)cc2)n1 |  | 1000 nM (active) |
| O=C(c1cccc(F)c1)N1CCC2(CC1)CN(c1ccncc1)C2 |  | inactive |
| CCOCC(=O)Nc1cc(-c2cn3cccnc3n2)ccc1C |  | 50.1 nM (active) |
| Cc1noc(C)c1-c1nc(N2CCOCC2)c2ccccc2n1 |  | 316 nM (active) |
| CCCC[S@@](=N)(=O)CC[C@@H](N)C(=O)O |  | inactive |
